Tb PGK inh – inhibitors of T. brucei phosphoglycerate kinase; P07378; PGK/GAPDH coupled, Kinase-Glo luminescence, 60 min; Potency, µM (titrated, usually from 57.5 µM), hits mostly inhibitors; 0.043% of 380,000 active; also: nearly all actives have a fitted effect of over 60% in size
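Recombinant glycosomal PGK reaction used 1,3-bisphosphoglycerate generated in-well by GAPDH (100nM final) in 100mM TEA pH 7.6, 5mM MgCl2, 0.01% Tween-20. After 60 minutes at room temperature, ATP was read by Kinase-Glo Plus luminescence end-point.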
Vif-APOBEC3F blk – blocks the Vif interaction with APOBEC3F; HeLa A3F-eYFP + Vif (tagged APOBEC3F with the HIV-1 protein that degrades it), YFP fluorescence increase; Potency, µM (top dose mostly 46.1 µM); 0.2% of 390,000 active; also: nearly all actives have a fitted effect of over 65% in size
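Fluorescence increase (Ex 488/Em 500-530) after overnight compound treatment at 37 deg C flags inhibition of Vif-driven A3F-eYFP loss in stable HeLa A3F-eYFP/Vif cells seeded overnight beforehand.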
Vif-A3G inh – blocks the Vif interaction with human APOBEC3G | Q9HC16 | HeLa A3G-eYFP + Vif (tagged APOBEC3G with the HIV-1 protein that degrades it), YFP fluorescence, overnight | AID 602310 | 0.076% of 410,000 active | Potency, µM (titrated, usually from 46.1 µM), usual class: inhibitors; also: nearly all actives have a fitted effect of over 60% in size
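HeLa cells stably expressing Vif and C-terminally eYFP-tagged A3G, seeded overnight at 37 deg C, then exposed to compound by pintool overnight at 37 deg C. Rise in yellow fluorescence (Ex 488/Em 500-530, Acumen) marks blocked Vif-driven A3G degradation.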
IDH1 R132H inh – human IDH1 R132H inhibition; Potency, µM (titrated, usually from 76.6 µM), actives largely listed as inhibitors; 0.093% of 390,000 active; O75874; IDH1-R132H enzyme, NADPH consumption, diaphorase/resazurin fluorescence; also: nearly all actives have a fitted effect of over 65% in size
Target sequence (O75874 whole entry R132H, stated change not applied): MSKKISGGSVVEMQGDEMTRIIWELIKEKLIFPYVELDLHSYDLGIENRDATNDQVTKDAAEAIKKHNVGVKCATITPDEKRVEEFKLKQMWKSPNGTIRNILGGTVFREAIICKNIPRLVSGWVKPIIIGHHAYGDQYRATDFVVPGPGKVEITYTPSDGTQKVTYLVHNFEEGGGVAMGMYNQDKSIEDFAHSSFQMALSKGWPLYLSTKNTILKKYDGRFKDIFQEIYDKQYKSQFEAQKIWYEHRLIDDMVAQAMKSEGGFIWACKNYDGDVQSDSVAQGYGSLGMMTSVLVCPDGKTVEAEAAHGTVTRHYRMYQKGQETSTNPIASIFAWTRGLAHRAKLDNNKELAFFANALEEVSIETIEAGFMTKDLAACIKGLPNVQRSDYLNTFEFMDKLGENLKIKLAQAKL
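IDH1-R132H (0.5 ug/mL dispensed) in pH 7.5 Tris buffer was preincubated 30 min with compound, then given a substrate mix of 0.016 mM NADPH and 2 mM alpha-KG for 80 min at room temperature; remaining NADPH was read by diaphorase/resazurin fluorescence.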
LDHA block – LDHA (human) enzyme inhibition | P00338 | purified LDHA, NADH/diaphorase-resazurin fluorescence; hits give low values | AID 1347041 | activity change, % (values are at about 110 or 230 µM) | 0.15% of 480,000 active; in the data active = activity change below about -30%; inconclusive = mostly about -25% to -30%
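LDH5 2 nM; NADH 0.06 mM, pyruvate 0.2 mM; 200 mM Tris pH 7.4, EDTA, Tween-20; 5 min RT. Detection: diaphorase 0.133 mg/mL + resazurin 37 µM, fluorescence ex540/em590 at 0 and 20 min; normalized to enzyme-free and DMSO wells.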
Pin1 inh – inhibitors of human Pin1; Pin1 FP peptide displacement, HiFluor488, 10 min; Q13526; 0.009% of 390,000 active; Potency, µM (titrated, usually from 115 µM), most hits filed as inhibitors; active = well fitted inhibition curve with a large enough effect in the polarisation, with a control signal flat, not every such curve was filed as active; inconclusive = small, poorly fitted or top-dose-only effect, or effect the other way, or a change in a side signal; inactive = no such curve, though single readings can be large or run the other way; the % refers to the polarisation
Target sequence (Q13526 whole entry, looked up): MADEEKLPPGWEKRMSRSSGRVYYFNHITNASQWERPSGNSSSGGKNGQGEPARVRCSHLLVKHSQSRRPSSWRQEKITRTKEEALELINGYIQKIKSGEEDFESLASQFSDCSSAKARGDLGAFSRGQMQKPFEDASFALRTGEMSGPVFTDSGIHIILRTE
Numbers stand for hits. Most compounds without a hit are left out; they make up all but 0.49% or so of the library. Unless noted, calls follow the shape of the dose curve; as a rule, active = well fitted curve in the direction sought with a large enough effect; inconclusive = small, poorly fitted or top-dose-only effect, or another doubt; inactive = no such curve, though single readings can be large; an effect the other way counts as inactive or inconclusive.

Cc1cc2nc(-c3ccc(SCC(=O)Nc4ccc(S(=O)(=O)N5CCCC5)cc4)nc3)[nH]c2cc1C was read as Tb PGK inh inactive, Vif-APOBEC3F blk 11µM, Vif-A3G inh inactive, IDH1 R132H inh inactive, LDHA block inactive and Pin1 inh inconclusive.
`Cc1cccc(NC(=O)/C=C/c2ccc([N+](=O)[O-])s2)c1` gave Tb PGK inh inactive, Vif-APOBEC3F blk 7.1µM, Vif-A3G inh inconclusive, IDH1 R132H inh inactive, LDHA block inactive and Pin1 inh inactive.
O=CN1CCN(C(=O)c2cc(-c3cccs3)nc3ccccc23)CC1 was read as LDHA block inactive.
For COc1ccccc1CNc1nc2ccc(C)cc2n2nnnc12 the results were Tb PGK inh inactive, Vif-APOBEC3F blk 12.6µM, Vif-A3G inh inactive, IDH1 R132H inh inactive, LDHA block inactive and Pin1 inh inactive.
For Fc1ccc(CNc2nc3ccc(Cl)cc3n3nnnc23)cc1 the results were Tb PGK inh inactive, Vif-APOBEC3F blk 7.94µM, Vif-A3G inh inactive, IDH1 R132H inh inactive, LDHA block inactive and Pin1 inh inconclusive.
For O=C1CC(C(=O)Nc2ccc3c(c2)OCCO3)c2c(nc(N3CCc4ccccc4C3)[nH]c2=O)N1 (configuration not stated) the results were LDHA block inactive.
CCN(CC)c1ccc2cc(C(N)=O)c(=N)oc2c1 was read as Tb PGK inh inactive, Vif-APOBEC3F blk 11µM, Vif-A3G inh inconclusive, IDH1 R132H inh inactive, LDHA block inactive and Pin1 inh inconclusive.
Screening Cn1c(N/N=C/c2c[nH]c3ccccc23)nc2ccccc21 returned Tb PGK inh inactive, Vif-APOBEC3F blk inactive, Vif-A3G inh inactive, IDH1 R132H inh inactive, LDHA block inactive and Pin1 inh inactive.
Screening Cc1cc(C2=NNC(=Nc3ccccc3)SC2)c(C)n1CC1CCCO1 (configuration not stated) returned LDHA block -36.
Screening O=C(NCC(c1cccs1)N1CCCCC1)c1cc(=O)c2ccc(Br)cc2o1 (configuration not stated) returned LDHA block inactive.
For COc1cc(/C=C(\C#N)c2nc3ccccc3[nH]2)ccc1OCc1ccccc1F the results were Tb PGK inh inactive, Vif-APOBEC3F blk 22µM, Vif-A3G inh inconclusive, IDH1 R132H inh inactive, LDHA block inactive and Pin1 inh inactive.
Screening CCCCn1c(N)c(N(Cc2ccccc2OC)C(=O)c2ccc([N+](=O)[O-])s2)c(=O)[nH]c1=O returned Tb PGK inh inactive, Vif-APOBEC3F blk 13µM, Vif-A3G inh inconclusive, IDH1 R132H inh inactive, LDHA block inactive and Pin1 inh inactive.
CN1C(=O)/C(=C2\SC(=S)N(CCCCCC(=O)O)C2=O)c2ccccc21 was read as Tb PGK inh inactive, Vif-APOBEC3F blk inactive, Vif-A3G inh inactive, IDH1 R132H inh inactive, LDHA block inactive and Pin1 inh inactive.
`CCSC1=N/C(=C\C=C2/Oc3ccccc3N2CC)C(=O)S1` gave Tb PGK inh inactive, Vif-APOBEC3F blk 6.31µM, Vif-A3G inh 7.08µM, IDH1 R132H inh inactive, LDHA block inactive and Pin1 inh inconclusive.
Screening CCCCOc1ccc(-c2cc(C(F)(F)F)c(C#N)c(SCC(=O)O)n2)cc1 returned Tb PGK inh inactive, Vif-APOBEC3F blk 11µM, Vif-A3G inh inactive, IDH1 R132H inh inactive, LDHA block inactive and Pin1 inh inconclusive.
O=[N+]([O-])c1ccc(C=NNC(=S)NN=Cc2ccc([N+](=O)[O-])cc2)cc1 was read as Tb PGK inh inactive, Vif-APOBEC3F blk inconclusive, Vif-A3G inh inactive, IDH1 R132H inh inactive, LDHA block inactive and Pin1 inh inconclusive.
For COc1ccc(-c2c(C)nc(N)nc2-c2ccc(OCc3ccccc3)cc2O)cc1 the results were LDHA block inactive.
`COc1ccc(Oc2coc3cc(OCc4ccccc4F)ccc3c2=O)cc1` gave LDHA block inactive.
Cc1cc2oc(=O)cc(COC(=O)CCCN=C3NS(=O)(=O)c4ccccc43)c2cc1C was read as LDHA block inactive.
Screening Cc1c2ccccc2nc2c(F)c(NCCO)c(F)c(F)c12 returned Tb PGK inh inactive, Vif-APOBEC3F blk inconclusive, Vif-A3G inh inconclusive, IDH1 R132H inh inactive, LDHA block inactive and Pin1 inh inconclusive.
Screening COc1ccccc1C(=O)Nc1nc2ccccc2[nH]1 returned Tb PGK inh 7.9µM, Vif-APOBEC3F blk inactive, Vif-A3G inh inactive, IDH1 R132H inh inactive, LDHA block inactive and Pin1 inh inactive.
COc1cccc(N2CCN(C(=O)CCNS(=O)(=O)c3ccc4[nH]c(=O)ccc4c3)CC2)c1 was read as LDHA block inactive.
For COc1cc2nc(-c3ccc(C)cc3)oc(=O)c2cc1OC the results were LDHA block -30.
`CC(C(=O)N1CCc2ccccc21)N1CCN(c2ccccn2)CC1` (configuration not stated) gave Tb PGK inh inactive, Vif-APOBEC3F blk inactive, Vif-A3G inh inactive, IDH1 R132H inh inactive, LDHA block inactive and Pin1 inh inactive.
For CCN(c1ccccc1)S(=O)(=O)c1ccc(OC)c(NC(=O)CN(C)C)c1 the results were Tb PGK inh inactive, Vif-APOBEC3F blk inactive, Vif-A3G inh inactive, IDH1 R132H inh inactive, LDHA block -32 and Pin1 inh inactive.
For CN(C)c1ccc(/C=C2/C[N+](C)(C)C/C(=C/c3ccc(N(C)C)cc3)C2=O)cc1 the results were Tb PGK inh inactive, Vif-APOBEC3F blk 10µM, Vif-A3G inh inconclusive, IDH1 R132H inh inactive, LDHA block inactive and Pin1 inh inconclusive.
For CC(C)c1ccccc1NC(=S)NCCc1ccc(Cl)cc1Cl the results were LDHA block inactive.
Screening C=C1C(=O)C=C2CN(C(=O)c3ccccc3)[C@@](Cc3ccc(F)cc3)(C(=O)OC)[C@@H]12 returned Tb PGK inh inactive, Vif-APOBEC3F blk inactive, Vif-A3G inh 7.1µM, IDH1 R132H inh inactive, LDHA block inactive and Pin1 inh inactive.
For CSc1nc2c(c(=O)n(C)c(=O)n2C)n1Cc1cccc(C)c1 the results were LDHA block inactive.
CC(=O)Oc1ccc2c(C)cc(=O)oc2c1C(=O)c1ccccc1 was read as Tb PGK inh inactive, Vif-APOBEC3F blk inactive, Vif-A3G inh inactive, IDH1 R132H inh inactive, LDHA block -34.6 and Pin1 inh inactive.
`Cc1nc([N+](=O)[O-])c(Br)n1CC(=O)c1ccccc1` gave Tb PGK inh inactive, Vif-APOBEC3F blk inactive, Vif-A3G inh inconclusive, IDH1 R132H inh inactive, LDHA block inactive and Pin1 inh inactive.
For CCOc1ccc2c(c1)c(C(C)=O)c(C)n2-c1ccc(OC)cc1 the results were LDHA block inactive.
`O=C(NCC(c1cccs1)N1CCCCCC1)c1cc(=O)c2ccc(Br)cc2o1` (configuration not stated) gave LDHA block -31.
For COc1ccc(-c2nc3ccc(C)cc3c(=O)o2)cc1OC the results were Tb PGK inh inactive, Vif-APOBEC3F blk inactive, Vif-A3G inh inactive, IDH1 R132H inh inactive, LDHA block inactive and Pin1 inh inactive.
`O=C(COC(=O)c1cccc([N+](=O)[O-])c1)c1ccc(Cl)cc1` gave LDHA block inactive.
Screening COc1cc(NC(=O)c2ccc(Cn3cc(Br)cn3)cc2)ccc1OC(F)F returned LDHA block inactive.
